Assay results taken from the antibiotic and cytotoxicity screens of Wong et al. (2023).
Hit rate of the full screen: of about 39,000 compounds, about 3,300 (8.5%) were called active. Shown is part of a subset that was picked to be rich in actives.

System: HepG2
Assay: cytotoxicity call (relative viability < 0.9)
Settings: 10 µM

Row | Compound | cytotoxicity call
1 | C[C@@H]1CCCCO[C@H](CN(C)C(=O)CCCN(C)C)[C@@H](C)CN([C@H](C)CO)C(=O)c2cc(NC(=O)Nc3ccc(F)cc3)ccc2O1 | inactive
2 | C[C@H]1CN([C@@H](C)CO)C(=O)Cc2cc(NS(=O)(=O)c3ccc(F)cc3)ccc2O[C@@H]1CN(C)Cc1ccc(-c2ccccc2)cc1 | inactive
3 | C[C@H](CO)N1C[C@H](C)[C@@H](CN(C)C(=O)C2CCCCC2)Oc2cc(Br)ccc2S1(=O)=O | inactive
4 | COc1ccc(NC(=O)Nc2ccc3c(c2)CC(=O)N([C@H](C)CO)C[C@@H](C)[C@@H](CN(C)Cc2ccc(Cl)c(Cl)c2)O3)cc1 | inactive
5 | O=C(C[C@@H]1CC[C@H]2[C@@H](COC[C@@H](O)CN2CC2CCOCC2)O1)N1CCOCC1 | inactive
6 | NCCN1CCO[C@@H](CC(=O)Nc2cc(Cl)cc(Cl)c2)C1=O | inactive
7 | CN1CCc2c(c3ccccc3n2Cc2ccccc2)C1 | active
8 | CC(C)NCC(O)COc1ccc(COCCOC(C)C)cc1.O=C(O)C=CC(=O)O (centres undefined) | inactive
9 | C[C@@H]1CN([C@@H](C)CO)C(=O)Cc2cc(NC(=O)Nc3ccccc3)ccc2O[C@H]1CN(C)Cc1ccc(Oc2ccccc2)cc1 | inactive
10 | C[C@@H]1CCCCO[C@H](CN(C)C(=O)Cc2ccccc2)[C@@H](C)CN([C@@H](C)CO)C(=O)c2cc(NC(=O)c3ccccc3)ccc2O1 | inactive
11 | C[C@H]1CN([C@@H](C)CO)C(=O)c2cccc(NC(=O)Nc3ccc(C(F)(F)F)cc3)c2O[C@H]1CN(C)Cc1ccc2c(c1)OCO2 | inactive
12 | C[C@H]1CN([C@@H](C)CO)S(=O)(=O)c2ccc(C#CC3CC3)cc2O[C@@H]1CN(C)Cc1cccc(F)c1 | inactive
13 | C[C@H](CO)N1C[C@H](C)[C@@H](CN(C)C(=O)Nc2ccc3c(c2)OCO3)Oc2ccc(NS(C)(=O)=O)cc2C1=O | inactive
14 | C[C@@H]1CN([C@H](C)CO)C(=O)c2cc(NC(=O)Nc3ccc4c(c3)OCO4)ccc2O[C@@H]1CN(C)Cc1ccc(Oc2ccccc2)cc1 | active
15 | C[C@H]1CN([C@@H](C)CO)S(=O)(=O)c2ccc(C#Cc3cccc(F)c3)cc2O[C@H]1CN(C)CC1CC1 | inactive
16 | C[C@H]1CN([C@@H](C)CO)C(=O)c2cc(C#CCN(C)C)cnc2O[C@H]1CN(C)C(=O)Nc1cccc(F)c1 | inactive
17 | COc1ccc2c3c([nH]c2c1)[C@H](CO)N(C[C@]13CCN(CC1)C(=O)c1ccccc1F)C(=O)Nc1ccccc1F | inactive
18 | C[C@@H]1CN([C@@H](C)CO)S(=O)(=O)c2ccc(C#Cc3ccccc3)cc2O[C@H]1CN(C)S(C)(=O)=O | inactive
19 | CN(C)CCCNC(=O)[C@H]1[C@H](CO)[C@H]2Cn3c(ccc(-c4cccc(C(=O)N(C)C)c4)c3=O)[C@@H]1N2 | inactive
20 | C[C@@H]1CN([C@H](C)CO)C(=O)c2cccc(NC(=O)CCCCCC(=O)Nc3ccccc3N)c2O[C@@H]1CN(C)C(=O)Nc1ccc(C(F)(F)F)cc1 | inactive
21 | COc1ccc(CN(C)C[C@@H]2Oc3ccc(NC(=O)Cn4cnnn4)cc3CC(=O)N([C@H](C)CO)C[C@@H]2C)cc1 | inactive
22 | C[C@H]1CN([C@@H](C)CO)C(=O)c2cc(NC(=O)CCCCCC(=O)Nc3ccccc3N)ccc2O[C@@H]1CN(C)C(=O)Nc1cccc2ccccc12 | inactive

Row | Compound | cytotoxicity call
23 | C[C@H](CO)N1C[C@H](C)[C@H](CN(C)S(=O)(=O)c2ccc(F)cc2)OCCCC[C@H](C)Oc2ccc(NC(=O)NC3CCCCC3)cc2C1=O | active
24 | C[C@@H]1CCCCO[C@@H](CN(C)C(=O)Nc2ccc(C(F)(F)F)cc2)[C@H](C)CN([C@@H](C)CO)C(=O)c2cc(NS(=O)(=O)c3ccccc3)ccc2O1 | inactive
25 | Cc1ccc(S[C@]2(C(=O)NCC(C)C)CC(=O)N(Cc3cc(C(F)(F)F)cc(C(F)(F)F)c3)[C@@H]2c2ccc(CO)cc2I)cc1 | inactive
26 | NC(=O)NCC#Cc1ccc2c(c1)[C@]1(C(=O)N2)[C@H](c2ccccc2OCCO)N2[C@H](c3ccccc3)[C@H](c3ccccc3)OC(=O)[C@H]2[C@@H]1C(=O)O | inactive
27 | Cc1cccc(S(=O)(=O)N2C[C@H](O)COC[C@@H]3O[C@H](CC(=O)NCCCN4CCOCC4)CC[C@H]32)c1 | inactive
28 | C[C@H](CO)N1C[C@H](C)[C@H](CN(C)Cc2ccc(C(F)(F)F)cc2)Oc2ccc(NS(=O)(=O)c3ccc(Cl)cc3)cc2C1=O | active
29 | O=C1C[C@@H](c2ccc(O[C@@H]3O[C@H](CO)[C@@H](O)[C@H](O)[C@H]3O)cc2)Oc2cc(O)ccc21 | inactive
30 | COc1ccc(S(=O)(=O)Nc2ccc3c(c2)C(=O)N([C@@H](C)CO)C[C@@H](C)[C@H](CN(C)C(=O)C2CCCCC2)OCCCC[C@@H](C)O3)cc1 | inactive
31 | C[C@@H]1CCCCO[C@@H](CN(C)Cc2ccc(Cl)c(Cl)c2)[C@H](C)CN([C@H](C)CO)C(=O)c2cc(NS(=O)(=O)c3ccc(F)cc3)ccc2O1 | active
32 | CC1(C)C[C@@](CCN)(Cc2ccccc2)CCO1 | inactive
33 | CC(=O)N1CC2(CCN(CC(=O)N3CCOCC3)CC2)C[C@@H]1C(=O)O | inactive
34 | C[C@@H]1CN([C@H](C)CO)C(=O)c2cccc(NC(=O)Nc3ccc(C(F)(F)F)cc3)c2O[C@@H]1CN(C)Cc1ccc(C(=O)Nc2ccccc2N)cc1 | inactive
35 | C=C1C(=O)OC2CC3(C)CCCC(C)C3=CC12 (centres undefined) | active
36 | C[C@@H]1CN([C@H](C)CO)C(=O)c2cc(NC(=O)C3CCCCC3)ccc2O[C@@H](C)CCCCO[C@H]1CN(C)C(=O)Nc1ccccc1 | inactive
37 | C[C@H]1CCCCO[C@H](CN(C)Cc2ccc(C(F)(F)F)cc2)[C@@H](C)CN([C@@H](C)CO)C(=O)c2cc(NC(=O)Nc3ccccc3)ccc2O1 | active
38 | Cc1noc(C)c1S(=O)(=O)Nc1ccc2c(c1)CC(=O)N([C@H](C)CO)C[C@H](C)[C@H](CN(C)Cc1ccc(-c3ccccc3)cc1)O2 | inactive
39 | Cc1cc2n(c(=O)c1C(N)=O)CCO2 | inactive
40 | NCc1ccc(C(N)=O)cc1 | inactive
41 | CC(C)(C)[S@@](=O)N1Cc2cc(C(=O)N3CCc4ccccc4C3)nc(-c3cccc(-c4cncnc4)c3)c2[C@H]1CCO | inactive
42 | Cn1c(=O)c(=O)n(C)c2cc(S(=O)(=O)CCC(=O)NCc3ccccc3)ccc21 | inactive
43 | O=C(Nc1ccc([N+](=O)[O-])cc1Cl)c1cc(Cl)ccc1O | active
44 | C[C@@H]1CN([C@H](C)CO)S(=O)(=O)c2ccc(/C=C/c3ccccc3)cc2O[C@@H]1CN(C)C(=O)Nc1cc(F)ccc1F | active

Row | Compound | cytotoxicity call
45 | Cc1noc(C)c1NC(=O)Nc1ccc2c(c1)C(=O)N([C@H](C)CO)C[C@H](C)[C@H](CN(C)S(=O)(=O)c1ccccc1)O2 | inactive
46 | CCCN(C)C[C@H]1OCCCC[C@H](C)Oc2ccc(NS(C)(=O)=O)cc2C(=O)N([C@H](C)CO)C[C@H]1C | inactive
47 | C[C@@H]1CN([C@H](C)CO)C(=O)c2cc(NC(=O)Nc3ccc(C(F)(F)F)cc3)ccc2O[C@@H](C)CCCCO[C@@H]1CN(C)C(=O)C1CCCCC1 | active
48 | O=C(C[C@H]1C[C@H]2c3cc(NC(=O)C4CCOCC4)ccc3O[C@H]2[C@@H](CO)O1)NCCN1CCCCC1 | inactive
49 | C[C@H](CO)N1C[C@H](C)[C@H](CN(C)C(=O)Nc2ccccc2)OCCCC[C@H](C)Oc2ccc(NC(=O)c3ccccc3)cc2C1=O | inactive
50 | CCCCC[C@H]1C[C@H](O[C@H]2O[C@@H](CO)[C@@H](O)[C@@H](O)[C@@H]2O)CC(=O)O1 | inactive
51 | Cc1noc(C)c1S(=O)(=O)Nc1ccc2c(c1)C(=O)N([C@H](C)CO)C[C@@H](C)[C@@H](CN(C)Cc1ccccc1)O2 | inactive
52 | C[C@@H]1CN([C@H](C)CO)C(=O)c2cc(NC(=O)C3CCCCC3)ccc2O[C@@H](C)CCCCO[C@@H]1CN(C)Cc1ccc(C(=O)O)cc1 | inactive
53 | Cc1noc(C)c1S(=O)(=O)Nc1ccc2c(c1)C(=O)N([C@@H](C)CO)C[C@H](C)[C@@H](CN(C)S(=O)(=O)c1cn(C)cn1)OCCCC[C@H](C)O2 | inactive
54 | C[C@@H]1CN([C@@H](C)CO)C(=O)c2cc(NS(=O)(=O)c3ccc(F)cc3)ccc2O[C@@H](C)CCCCO[C@H]1CN(C)S(=O)(=O)c1ccc(Cl)cc1 | inactive
55 | C[C@H]1CCCCO[C@H](CN(C)S(=O)(=O)c2ccc(Cl)cc2)[C@@H](C)CN([C@@H](C)CO)C(=O)c2cc(NS(=O)(=O)c3cccs3)ccc2O1 | inactive
56 | C[C@@H]1CN([C@H](C)CO)C(=O)c2cccc(NC(=O)Nc3ccc(C(F)(F)F)cc3)c2O[C@@H]1CN(C)Cc1ccc(Cl)c(Cl)c1 | active
57 | COc1ccc2c(c1)n(CCN)c(=O)n2C(=O)[C@@H]1C[C@H](C)CC[C@H]1C(C)C | active
58 | C[C@@H]1CN([C@H](C)CO)C(=O)c2c(c3ccccc3n2C)-c2ccccc2CO[C@@H]1CN(C)C(=O)NC1CCCCC1 | inactive
59 | C[C@@H]1CCCCO[C@@H](CN(C)C(=O)Nc2ccc(C(F)(F)F)cc2)[C@@H](C)CN([C@H](C)CO)C(=O)c2cc(NC(=O)c3ccncc3)ccc2O1 | inactive
60 | O=C(C[C@@H]1C=C[C@H](NC(=O)CN2CCOCC2)[C@H](CO)O1)NC1CCCCC1 | inactive
61 | C=CCC[C@H](Cc1ccc(F)cc1)C(=O)OC[C@H](Cc1c[nH]c2ccccc12)NC(=O)[C@@H](CC=C)CC(=O)N[C@H](CO)Cc1ccccc1 | active
62 | COC(=O)C1=C(C)NC(C)=C(C(=O)OCCCN2CCC(c3ccccc3)(c3ccccc3)CC2)[C@@H]1c1cccc([N+](=O)[O-])c1 | active
63 | COCC#Cc1ccc([C@@H]2[C@H]3CN(C(=O)c4ccncc4)CC(=O)N3[C@H]2CO)cc1 | inactive
64 | CC(C)NC(=O)N(C)C[C@H]1Oc2ccc(NC(=O)C3CCCCC3)cc2C(=O)N([C@@H](C)CO)C[C@@H]1C | inactive
